# Measurements from article PMC7862700, “An all-to-all approach to the identification of sequence-specific readers for epigenetic DNA modifications on cytosine”.
# Legend:
# Assay in all cases: DAPPL (digital affinity profiling via proximity ligation, sequencing); 10 mM Tris-HCl pH 7.5, 50 mM NaCl, 1 mM DTT, 4% glycerol, room temperature, 30 min; GST-TFs on glutathione beads, 16-mer random dsDNA library, 0.1% formaldehyde crosslink after washing; high values mean tight binding
# FLI1 = biological target: T1, FLI1 (Homo sapiens, UniProt Q01543 1-452); conditions: protein: recombinant; tags: N-terminal GST; dsDNA, one strand shown
# T1 sequence: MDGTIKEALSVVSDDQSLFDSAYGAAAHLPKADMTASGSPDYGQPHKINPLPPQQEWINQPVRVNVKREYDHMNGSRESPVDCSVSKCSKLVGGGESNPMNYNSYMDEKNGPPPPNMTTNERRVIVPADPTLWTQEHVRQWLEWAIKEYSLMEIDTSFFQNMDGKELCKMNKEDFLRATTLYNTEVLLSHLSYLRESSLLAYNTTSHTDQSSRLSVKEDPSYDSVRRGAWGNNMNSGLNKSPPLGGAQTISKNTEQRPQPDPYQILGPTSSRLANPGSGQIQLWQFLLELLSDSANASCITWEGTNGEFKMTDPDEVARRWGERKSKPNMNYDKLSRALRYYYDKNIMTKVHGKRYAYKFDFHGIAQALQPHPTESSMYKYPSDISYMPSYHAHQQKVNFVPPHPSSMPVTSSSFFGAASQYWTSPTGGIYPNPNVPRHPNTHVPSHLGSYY
# How it was run: (§1)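 Yeast served to express human transcription factors as GST fusions, which were then captured on glutathione beads and labelled with DNA barcodes. Pooled with a tag-only sample, they were incubated with 200 nmole of a 16-mer random double-stranded DNA library for 30 min at room temperature in Tris/NaCl/DTT/glycerol buffer, washed, crosslinked with 0.1% formaldehyde, ligated by proximity, amplified by PCR and sequenced. Dividing each hexamer's read frequency for a factor by its frequency for the tag-only sample gives the binding signal.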
# ELK1 = biological target: T2, ELK1 (Homo sapiens, UniProt P19419 1-428); conditions: protein: recombinant; tags: N-terminal GST; dsDNA, one strand shown
# T2 sequence: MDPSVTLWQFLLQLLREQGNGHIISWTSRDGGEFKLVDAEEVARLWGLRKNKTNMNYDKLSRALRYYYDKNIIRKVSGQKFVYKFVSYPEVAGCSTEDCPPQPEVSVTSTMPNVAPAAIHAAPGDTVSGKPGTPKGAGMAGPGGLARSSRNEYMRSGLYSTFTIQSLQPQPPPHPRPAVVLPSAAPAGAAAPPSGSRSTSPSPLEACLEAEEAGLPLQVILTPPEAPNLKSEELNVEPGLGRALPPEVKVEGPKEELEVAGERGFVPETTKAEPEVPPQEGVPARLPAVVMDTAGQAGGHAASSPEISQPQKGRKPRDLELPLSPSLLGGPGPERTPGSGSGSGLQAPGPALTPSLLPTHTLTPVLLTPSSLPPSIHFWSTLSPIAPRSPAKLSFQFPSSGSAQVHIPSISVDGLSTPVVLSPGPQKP
# How it was run: as §1
# GABPA = biological target: T3, GABPA (Homo sapiens, UniProt Q06546 1-454); conditions: protein: recombinant; tags: N-terminal GST; dsDNA, one strand shown
# T3 sequence: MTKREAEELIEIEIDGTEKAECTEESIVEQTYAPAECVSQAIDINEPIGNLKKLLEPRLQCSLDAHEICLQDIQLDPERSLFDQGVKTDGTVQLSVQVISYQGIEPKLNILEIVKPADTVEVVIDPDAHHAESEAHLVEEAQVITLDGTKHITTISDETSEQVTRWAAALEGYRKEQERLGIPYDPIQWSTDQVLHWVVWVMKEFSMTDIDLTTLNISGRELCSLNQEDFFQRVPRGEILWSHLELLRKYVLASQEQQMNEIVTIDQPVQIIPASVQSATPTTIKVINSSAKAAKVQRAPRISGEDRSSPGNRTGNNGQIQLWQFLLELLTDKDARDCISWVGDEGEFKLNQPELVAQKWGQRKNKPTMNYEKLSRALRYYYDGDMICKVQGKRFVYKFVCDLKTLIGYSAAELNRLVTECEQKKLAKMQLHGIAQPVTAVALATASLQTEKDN
# How it was run: as §1
# ERG = biological target: T4, ERG (Homo sapiens, UniProt P11308 1-479); conditions: protein: recombinant; tags: N-terminal GST; dsDNA, one strand shown
# T4 sequence: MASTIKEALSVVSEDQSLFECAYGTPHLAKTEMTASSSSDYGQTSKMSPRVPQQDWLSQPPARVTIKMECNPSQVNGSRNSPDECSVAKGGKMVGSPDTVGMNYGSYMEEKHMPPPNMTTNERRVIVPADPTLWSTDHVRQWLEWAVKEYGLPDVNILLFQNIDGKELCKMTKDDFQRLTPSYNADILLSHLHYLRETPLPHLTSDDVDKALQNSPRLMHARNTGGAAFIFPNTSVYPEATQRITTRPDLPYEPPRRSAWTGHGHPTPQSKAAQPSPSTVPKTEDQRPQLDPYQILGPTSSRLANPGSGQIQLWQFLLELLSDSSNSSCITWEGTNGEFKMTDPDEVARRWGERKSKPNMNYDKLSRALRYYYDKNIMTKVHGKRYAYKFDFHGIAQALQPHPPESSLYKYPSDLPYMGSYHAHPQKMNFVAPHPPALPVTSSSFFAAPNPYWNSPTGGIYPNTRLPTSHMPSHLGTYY
# How it was run: as §1
# ELF1 = ELF1 (Homo sapiens, UniProt P32519 1-619); conditions: protein: recombinant; tags: N-terminal GST; dsDNA, one strand shown
# Chain of ELF1 (P32519 whole entry): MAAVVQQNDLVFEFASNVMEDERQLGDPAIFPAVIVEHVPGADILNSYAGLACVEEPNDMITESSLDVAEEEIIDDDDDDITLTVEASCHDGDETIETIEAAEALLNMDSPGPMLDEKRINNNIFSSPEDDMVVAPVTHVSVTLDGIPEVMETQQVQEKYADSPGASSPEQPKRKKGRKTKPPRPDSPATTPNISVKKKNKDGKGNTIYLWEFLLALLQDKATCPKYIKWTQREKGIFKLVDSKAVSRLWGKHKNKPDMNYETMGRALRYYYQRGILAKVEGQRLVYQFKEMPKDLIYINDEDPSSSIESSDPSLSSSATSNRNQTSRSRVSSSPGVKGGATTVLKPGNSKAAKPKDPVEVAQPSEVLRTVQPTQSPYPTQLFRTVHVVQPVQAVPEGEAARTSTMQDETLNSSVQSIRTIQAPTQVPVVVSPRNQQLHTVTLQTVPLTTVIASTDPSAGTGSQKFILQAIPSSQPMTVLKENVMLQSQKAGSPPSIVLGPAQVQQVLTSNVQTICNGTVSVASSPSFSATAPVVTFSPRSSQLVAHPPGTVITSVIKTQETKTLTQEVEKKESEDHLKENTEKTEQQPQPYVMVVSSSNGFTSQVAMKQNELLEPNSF
# How it was run: as §1
# EHF = biological target: T5, EHF (Homo sapiens, UniProt Q9NZC4 1-300); conditions: protein: recombinant; tags: N-terminal GST; dsDNA, one strand shown
# T5 sequence: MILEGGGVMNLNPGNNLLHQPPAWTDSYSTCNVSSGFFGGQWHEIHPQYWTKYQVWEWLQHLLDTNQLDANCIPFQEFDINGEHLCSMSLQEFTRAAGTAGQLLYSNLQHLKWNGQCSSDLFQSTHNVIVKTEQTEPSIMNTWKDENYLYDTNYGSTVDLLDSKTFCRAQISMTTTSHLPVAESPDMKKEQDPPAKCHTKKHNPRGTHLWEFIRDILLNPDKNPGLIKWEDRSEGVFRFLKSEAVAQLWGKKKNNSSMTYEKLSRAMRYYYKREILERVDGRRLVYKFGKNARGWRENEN
# How it was run: as §1
# SPI1 = SPI1 (Homo sapiens, UniProt P17947 1-270); conditions: protein: recombinant; tags: N-terminal GST; dsDNA, one strand shown
# How it was run: as §1
# SPIB = SPIB (Homo sapiens, UniProt Q01892 1-262); conditions: protein: recombinant; tags: N-terminal GST; dsDNA, one strand shown
# Chain of SPIB (Q01892 whole entry): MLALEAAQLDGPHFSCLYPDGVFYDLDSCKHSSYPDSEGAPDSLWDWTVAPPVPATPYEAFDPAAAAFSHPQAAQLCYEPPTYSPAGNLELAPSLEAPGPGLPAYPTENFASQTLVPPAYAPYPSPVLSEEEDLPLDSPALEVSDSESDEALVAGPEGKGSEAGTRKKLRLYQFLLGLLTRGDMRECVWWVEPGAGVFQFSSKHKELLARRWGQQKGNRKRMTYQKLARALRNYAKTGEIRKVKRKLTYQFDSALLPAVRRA
# How it was run: as §1
# ELK3 = biological target: T6, ELK3 (Homo sapiens, UniProt P41970 1-407); conditions: protein: recombinant; tags: N-terminal GST; dsDNA, one strand shown
# T6 sequence: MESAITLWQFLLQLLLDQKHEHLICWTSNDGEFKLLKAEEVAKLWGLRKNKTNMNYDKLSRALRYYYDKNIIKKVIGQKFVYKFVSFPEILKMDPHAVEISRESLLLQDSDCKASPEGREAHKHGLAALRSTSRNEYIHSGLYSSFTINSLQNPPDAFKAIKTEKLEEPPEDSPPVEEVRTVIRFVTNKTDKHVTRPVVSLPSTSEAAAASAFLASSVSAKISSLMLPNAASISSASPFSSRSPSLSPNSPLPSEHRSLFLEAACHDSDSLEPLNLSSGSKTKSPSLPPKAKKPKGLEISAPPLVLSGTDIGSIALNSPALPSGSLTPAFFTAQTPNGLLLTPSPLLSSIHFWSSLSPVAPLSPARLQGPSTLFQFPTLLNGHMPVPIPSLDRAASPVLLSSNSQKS
# How it was run: as §1
# FEV = biological target: T7, FEV (Homo sapiens, UniProt Q99581 1-238); conditions: protein: recombinant; tags: N-terminal GST; dsDNA, one strand shown
# T7 sequence: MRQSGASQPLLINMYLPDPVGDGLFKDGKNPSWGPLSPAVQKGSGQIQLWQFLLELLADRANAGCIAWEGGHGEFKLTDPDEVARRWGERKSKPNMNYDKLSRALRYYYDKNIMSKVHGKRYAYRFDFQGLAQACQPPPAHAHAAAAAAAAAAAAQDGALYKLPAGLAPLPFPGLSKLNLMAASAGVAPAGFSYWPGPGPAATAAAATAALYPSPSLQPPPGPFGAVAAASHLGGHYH
# How it was run: as §1
# ETV5 = ETV5 (Homo sapiens, UniProt P41161 1-510); conditions: protein: recombinant; tags: N-terminal GST; dsDNA, one strand shown
# Chain of ETV5 (P41161 whole entry): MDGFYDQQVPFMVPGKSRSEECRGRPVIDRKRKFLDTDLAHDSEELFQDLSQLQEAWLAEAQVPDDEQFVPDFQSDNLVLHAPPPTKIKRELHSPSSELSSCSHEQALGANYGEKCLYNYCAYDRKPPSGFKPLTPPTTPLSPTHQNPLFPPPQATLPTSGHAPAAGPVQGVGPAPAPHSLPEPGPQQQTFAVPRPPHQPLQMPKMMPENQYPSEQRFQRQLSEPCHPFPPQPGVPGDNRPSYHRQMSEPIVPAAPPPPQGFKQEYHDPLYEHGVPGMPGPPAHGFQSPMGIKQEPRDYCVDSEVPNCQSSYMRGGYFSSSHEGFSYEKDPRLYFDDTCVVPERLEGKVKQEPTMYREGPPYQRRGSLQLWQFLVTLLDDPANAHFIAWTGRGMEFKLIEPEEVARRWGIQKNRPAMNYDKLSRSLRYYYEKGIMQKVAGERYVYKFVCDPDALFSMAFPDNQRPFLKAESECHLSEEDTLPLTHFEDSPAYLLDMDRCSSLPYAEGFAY
# How it was run: as §1
# HSF1 = HSF1 (Homo sapiens, UniProt Q00613 1-529); conditions: protein: recombinant; tags: N-terminal GST; chain copies: 3; dsDNA, one strand shown
# Chain of HSF1 (Q00613 whole entry): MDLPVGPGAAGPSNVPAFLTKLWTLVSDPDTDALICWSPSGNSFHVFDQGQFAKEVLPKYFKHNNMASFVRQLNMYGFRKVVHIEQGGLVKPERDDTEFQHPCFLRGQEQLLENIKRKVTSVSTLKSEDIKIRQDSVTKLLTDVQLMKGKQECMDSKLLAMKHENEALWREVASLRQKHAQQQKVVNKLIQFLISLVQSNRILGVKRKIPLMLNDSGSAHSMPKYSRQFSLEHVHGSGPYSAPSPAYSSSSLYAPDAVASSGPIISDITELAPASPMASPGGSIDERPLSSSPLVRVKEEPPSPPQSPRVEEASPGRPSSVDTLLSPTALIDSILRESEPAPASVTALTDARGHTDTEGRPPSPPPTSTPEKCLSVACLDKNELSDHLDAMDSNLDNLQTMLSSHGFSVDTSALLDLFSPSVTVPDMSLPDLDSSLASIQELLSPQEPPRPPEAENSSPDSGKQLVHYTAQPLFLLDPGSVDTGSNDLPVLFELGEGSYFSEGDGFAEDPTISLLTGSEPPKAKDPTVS
# How it was run: as §1
# SPIC = biological target: T8, SPIC (Homo sapiens, UniProt Q8N5J4 1-248); conditions: protein: recombinant; tags: N-terminal GST; dsDNA, one strand shown
# T8 sequence: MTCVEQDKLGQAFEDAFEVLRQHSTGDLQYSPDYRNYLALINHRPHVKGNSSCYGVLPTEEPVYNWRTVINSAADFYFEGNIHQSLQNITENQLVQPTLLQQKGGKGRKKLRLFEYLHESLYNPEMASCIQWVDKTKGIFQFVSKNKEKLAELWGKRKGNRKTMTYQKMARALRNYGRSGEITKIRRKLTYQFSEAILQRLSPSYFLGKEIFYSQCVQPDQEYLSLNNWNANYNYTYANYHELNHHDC
# How it was run: as §1
# ELF4 = ELF4 (Homo sapiens, UniProt Q99607 1-663); conditions: protein: recombinant; tags: N-terminal GST; dsDNA, one strand shown
# Chain of ELF4 (Q99607 whole entry): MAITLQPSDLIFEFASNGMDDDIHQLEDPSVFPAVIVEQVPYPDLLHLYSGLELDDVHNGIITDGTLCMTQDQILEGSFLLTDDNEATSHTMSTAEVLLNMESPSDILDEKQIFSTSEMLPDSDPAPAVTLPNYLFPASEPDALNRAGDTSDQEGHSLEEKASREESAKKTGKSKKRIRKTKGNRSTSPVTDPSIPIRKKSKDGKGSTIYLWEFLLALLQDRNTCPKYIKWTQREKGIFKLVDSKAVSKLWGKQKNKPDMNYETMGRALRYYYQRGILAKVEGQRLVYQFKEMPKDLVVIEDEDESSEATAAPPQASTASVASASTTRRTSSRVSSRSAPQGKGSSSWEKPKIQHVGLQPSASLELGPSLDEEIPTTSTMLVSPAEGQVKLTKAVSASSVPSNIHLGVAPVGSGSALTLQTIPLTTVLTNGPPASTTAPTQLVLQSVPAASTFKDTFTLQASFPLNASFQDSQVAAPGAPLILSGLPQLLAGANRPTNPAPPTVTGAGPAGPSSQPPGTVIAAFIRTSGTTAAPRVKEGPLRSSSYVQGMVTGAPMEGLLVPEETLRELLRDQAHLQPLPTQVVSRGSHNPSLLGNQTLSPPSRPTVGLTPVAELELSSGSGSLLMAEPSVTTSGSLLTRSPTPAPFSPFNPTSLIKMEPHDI
# How it was run: as §1
# ELK4 = biological target: T9, ELK4 (Homo sapiens, UniProt P28324-2 1-405); conditions: protein: recombinant; tags: N-terminal GST; dsDNA, one strand shown
# T9 sequence: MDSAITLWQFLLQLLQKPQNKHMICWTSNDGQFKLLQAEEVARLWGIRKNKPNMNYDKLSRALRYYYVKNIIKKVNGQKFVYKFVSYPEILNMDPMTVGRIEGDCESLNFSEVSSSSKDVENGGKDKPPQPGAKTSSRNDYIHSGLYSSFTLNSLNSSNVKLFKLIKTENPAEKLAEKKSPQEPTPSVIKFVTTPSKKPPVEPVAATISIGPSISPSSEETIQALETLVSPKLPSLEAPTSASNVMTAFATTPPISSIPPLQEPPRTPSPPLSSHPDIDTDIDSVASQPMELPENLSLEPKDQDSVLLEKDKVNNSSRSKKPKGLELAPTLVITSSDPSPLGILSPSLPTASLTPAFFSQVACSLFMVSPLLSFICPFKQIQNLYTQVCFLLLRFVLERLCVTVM
# How it was run: as §1
# ETV2 = biological target: T10, ETV2 (Homo sapiens, UniProt O00321 1-342); conditions: protein: recombinant; tags: N-terminal GST; dsDNA, one strand shown
# T10 sequence: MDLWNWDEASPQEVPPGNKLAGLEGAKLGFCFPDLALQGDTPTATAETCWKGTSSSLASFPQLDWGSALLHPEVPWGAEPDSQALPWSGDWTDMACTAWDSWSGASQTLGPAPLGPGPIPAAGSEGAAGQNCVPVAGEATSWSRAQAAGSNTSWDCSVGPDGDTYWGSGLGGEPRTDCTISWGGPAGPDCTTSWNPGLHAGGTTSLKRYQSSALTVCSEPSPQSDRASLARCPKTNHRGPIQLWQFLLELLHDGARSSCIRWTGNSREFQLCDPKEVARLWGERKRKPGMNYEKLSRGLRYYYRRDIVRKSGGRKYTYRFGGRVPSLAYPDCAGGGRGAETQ
# How it was run: as §1
# ELF3 = biological target: T11, ELF3 (Homo sapiens, UniProt P78545 1-371); conditions: protein: recombinant; tags: N-terminal GST; dsDNA, one strand shown
# T11 sequence: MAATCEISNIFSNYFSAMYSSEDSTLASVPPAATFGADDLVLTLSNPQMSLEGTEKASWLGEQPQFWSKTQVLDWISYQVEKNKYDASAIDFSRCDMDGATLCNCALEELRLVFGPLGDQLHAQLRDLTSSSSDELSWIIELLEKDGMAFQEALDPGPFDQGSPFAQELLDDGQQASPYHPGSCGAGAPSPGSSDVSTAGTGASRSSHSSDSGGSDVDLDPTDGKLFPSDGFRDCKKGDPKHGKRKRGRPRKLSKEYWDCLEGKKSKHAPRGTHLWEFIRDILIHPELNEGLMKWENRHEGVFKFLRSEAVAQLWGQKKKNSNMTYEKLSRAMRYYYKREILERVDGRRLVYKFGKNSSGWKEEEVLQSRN
# How it was run: as §1
# CRX = CRX (Homo sapiens, UniProt O43186 1-299); conditions: protein: recombinant; tags: N-terminal GST; dsDNA, one strand shown
# Chain of CRX (O43186 whole entry): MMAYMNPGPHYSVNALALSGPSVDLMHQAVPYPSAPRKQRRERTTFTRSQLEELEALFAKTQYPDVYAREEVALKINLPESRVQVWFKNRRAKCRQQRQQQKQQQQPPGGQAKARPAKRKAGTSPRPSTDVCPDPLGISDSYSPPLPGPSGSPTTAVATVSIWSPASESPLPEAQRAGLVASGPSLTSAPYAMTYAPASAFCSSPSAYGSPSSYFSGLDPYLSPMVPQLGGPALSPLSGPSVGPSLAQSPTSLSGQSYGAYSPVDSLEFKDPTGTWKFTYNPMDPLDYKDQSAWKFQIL
# How it was run: as §1
# ETV1 = ETV1 (Homo sapiens, UniProt P50549 1-477); conditions: protein: recombinant; tags: N-terminal GST; dsDNA, one strand shown
# Chain of ETV1 (P50549 whole entry): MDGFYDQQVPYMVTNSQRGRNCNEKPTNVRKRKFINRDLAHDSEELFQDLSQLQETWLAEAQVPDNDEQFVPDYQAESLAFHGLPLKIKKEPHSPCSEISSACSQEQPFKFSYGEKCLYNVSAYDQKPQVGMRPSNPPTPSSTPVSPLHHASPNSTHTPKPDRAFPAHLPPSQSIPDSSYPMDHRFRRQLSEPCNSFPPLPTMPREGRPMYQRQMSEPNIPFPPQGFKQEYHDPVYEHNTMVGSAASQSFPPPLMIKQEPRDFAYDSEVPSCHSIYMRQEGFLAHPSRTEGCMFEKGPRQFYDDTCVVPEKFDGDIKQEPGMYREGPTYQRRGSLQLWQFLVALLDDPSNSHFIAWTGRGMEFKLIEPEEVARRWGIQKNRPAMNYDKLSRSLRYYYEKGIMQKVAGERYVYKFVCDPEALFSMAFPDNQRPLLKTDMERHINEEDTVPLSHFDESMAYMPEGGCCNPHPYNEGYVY
# How it was run: as §1
sequence,measurement,setting,value
TCACCA,binding signal,FLI1,"1.18 fold enrichment (6-mer frequency, TF over GST control)"
same,binding signal,ELK1,"1.23 fold enrichment (6-mer frequency, TF over GST control)"
same,binding signal,GABPA,"1.12 fold enrichment (6-mer frequency, TF over GST control)"
same,binding signal,ERG,"1.14 fold enrichment (6-mer frequency, TF over GST control)"
same,binding signal,ELF1,"1.18 fold enrichment (6-mer frequency, TF over GST control)"
same,binding signal,EHF,"1.06 fold enrichment (6-mer frequency, TF over GST control)"
same,binding signal,SPI1,"1.21 fold enrichment (6-mer frequency, TF over GST control)"
same,binding signal,SPIB,"1.2 fold enrichment (6-mer frequency, TF over GST control)"
same,binding signal,ELK3,"1.22 fold enrichment (6-mer frequency, TF over GST control)"
same,binding signal,FEV,"1.16 fold enrichment (6-mer frequency, TF over GST control)"
same,binding signal,ETV5,"1.12 fold enrichment (6-mer frequency, TF over GST control)"
same,binding signal,HSF1,"1.01 fold enrichment (6-mer frequency, TF over GST control)"
same,binding signal,SPIC,"1.19 fold enrichment (6-mer frequency, TF over GST control)"
same,binding signal,ELF4,"1.25 fold enrichment (6-mer frequency, TF over GST control)"
same,binding signal,ELK4,"1.21 fold enrichment (6-mer frequency, TF over GST control)"
same,binding signal,ETV2,"1.32 fold enrichment (6-mer frequency, TF over GST control)"
same,binding signal,ELF3,"1.39 fold enrichment (6-mer frequency, TF over GST control)"
same,binding signal,CRX,"1.04 fold enrichment (6-mer frequency, TF over GST control)"
same,binding signal,ETV1,"1.13 fold enrichment (6-mer frequency, TF over GST control)"
